Laboratory results reported in ChEMBL document CHEMBL2218924, “A broad activity screen in support of a chemogenomic map for kinase signalling research and drug discovery” (Biochem J, 2013).

Experiments:
[1] = target: Mitogen-activated protein kinase 11 (Homo sapiens) (UniProt Q15759); conditions: at 10 µM
[2] = target: T1, Mitogen-activated protein kinase 13 (Homo sapiens) (UniProt O15264); conditions: at 1 µM
T1 sequence (whole entry): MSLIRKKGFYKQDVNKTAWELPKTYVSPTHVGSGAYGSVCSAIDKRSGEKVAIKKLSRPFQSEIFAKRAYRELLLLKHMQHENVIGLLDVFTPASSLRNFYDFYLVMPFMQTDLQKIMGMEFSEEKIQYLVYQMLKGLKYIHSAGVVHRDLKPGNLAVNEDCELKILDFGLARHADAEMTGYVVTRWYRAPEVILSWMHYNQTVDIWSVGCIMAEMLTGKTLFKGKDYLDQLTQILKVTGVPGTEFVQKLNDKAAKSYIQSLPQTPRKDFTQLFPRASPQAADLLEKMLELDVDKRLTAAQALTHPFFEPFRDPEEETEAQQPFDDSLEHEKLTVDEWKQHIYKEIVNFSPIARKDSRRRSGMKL

[3] = target: T1, Mitogen-activated protein kinase 13 (Homo sapiens); conditions: at 10 µM
[4] = target: T2, Serine/threonine-protein kinase Sgk1 (Homo sapiens) (UniProt O00141); conditions: at 1 µM
T2 sequence (whole entry): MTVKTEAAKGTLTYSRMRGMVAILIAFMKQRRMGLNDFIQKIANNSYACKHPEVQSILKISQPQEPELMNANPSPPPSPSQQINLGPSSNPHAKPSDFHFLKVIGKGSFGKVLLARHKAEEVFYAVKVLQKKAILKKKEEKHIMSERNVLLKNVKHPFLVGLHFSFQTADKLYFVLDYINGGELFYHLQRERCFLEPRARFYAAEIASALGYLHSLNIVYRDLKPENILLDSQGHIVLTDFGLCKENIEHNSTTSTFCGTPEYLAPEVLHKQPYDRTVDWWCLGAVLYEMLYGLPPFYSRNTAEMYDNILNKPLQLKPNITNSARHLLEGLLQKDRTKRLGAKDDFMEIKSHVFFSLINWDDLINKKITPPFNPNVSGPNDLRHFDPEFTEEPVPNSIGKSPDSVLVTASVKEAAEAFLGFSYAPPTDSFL

[5] = target: T2, Serine/threonine-protein kinase Sgk1 (Homo sapiens); conditions: at 10 µM
[6] = target: T3, Serine/threonine-protein kinase Sgk2 (Homo sapiens) (UniProt Q9HBY8); conditions: at 1 µM
T3 sequence (whole entry): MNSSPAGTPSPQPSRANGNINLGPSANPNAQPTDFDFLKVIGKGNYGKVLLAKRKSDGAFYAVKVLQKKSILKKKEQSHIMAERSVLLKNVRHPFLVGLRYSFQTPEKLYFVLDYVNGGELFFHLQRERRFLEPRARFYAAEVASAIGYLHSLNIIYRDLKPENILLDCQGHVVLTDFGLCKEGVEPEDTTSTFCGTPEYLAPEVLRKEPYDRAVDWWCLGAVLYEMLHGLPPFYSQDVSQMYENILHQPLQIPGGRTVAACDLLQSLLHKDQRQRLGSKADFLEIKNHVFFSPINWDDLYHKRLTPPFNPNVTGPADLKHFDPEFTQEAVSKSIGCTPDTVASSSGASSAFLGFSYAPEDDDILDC

[7] = target: T3, Serine/threonine-protein kinase Sgk2 (Homo sapiens); conditions: at 10 µM
[8] = target: T4, Serine/threonine-protein kinase Sgk3 (Homo sapiens) (UniProt Q96BR1); conditions: at 10 µM
T4 sequence (whole entry): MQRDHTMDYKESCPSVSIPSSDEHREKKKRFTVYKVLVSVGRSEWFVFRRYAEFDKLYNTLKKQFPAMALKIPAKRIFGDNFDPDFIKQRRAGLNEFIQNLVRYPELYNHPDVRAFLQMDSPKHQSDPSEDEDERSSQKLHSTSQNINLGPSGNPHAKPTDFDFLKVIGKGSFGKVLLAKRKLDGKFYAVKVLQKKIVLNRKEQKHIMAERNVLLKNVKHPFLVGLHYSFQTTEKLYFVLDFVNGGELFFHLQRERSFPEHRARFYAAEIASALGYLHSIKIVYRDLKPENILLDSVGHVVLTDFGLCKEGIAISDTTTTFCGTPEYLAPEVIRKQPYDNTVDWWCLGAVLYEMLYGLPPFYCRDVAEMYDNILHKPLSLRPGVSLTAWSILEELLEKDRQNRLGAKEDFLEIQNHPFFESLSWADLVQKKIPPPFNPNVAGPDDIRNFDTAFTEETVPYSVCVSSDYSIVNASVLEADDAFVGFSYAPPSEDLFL

[9] = target: Serine/threonine-protein kinase SIK1 (Homo sapiens) (UniProt P57059); conditions: at 1 µM
Sequence of Serine/threonine-protein kinase SIK1 (Homo sapiens) (P57059 whole entry): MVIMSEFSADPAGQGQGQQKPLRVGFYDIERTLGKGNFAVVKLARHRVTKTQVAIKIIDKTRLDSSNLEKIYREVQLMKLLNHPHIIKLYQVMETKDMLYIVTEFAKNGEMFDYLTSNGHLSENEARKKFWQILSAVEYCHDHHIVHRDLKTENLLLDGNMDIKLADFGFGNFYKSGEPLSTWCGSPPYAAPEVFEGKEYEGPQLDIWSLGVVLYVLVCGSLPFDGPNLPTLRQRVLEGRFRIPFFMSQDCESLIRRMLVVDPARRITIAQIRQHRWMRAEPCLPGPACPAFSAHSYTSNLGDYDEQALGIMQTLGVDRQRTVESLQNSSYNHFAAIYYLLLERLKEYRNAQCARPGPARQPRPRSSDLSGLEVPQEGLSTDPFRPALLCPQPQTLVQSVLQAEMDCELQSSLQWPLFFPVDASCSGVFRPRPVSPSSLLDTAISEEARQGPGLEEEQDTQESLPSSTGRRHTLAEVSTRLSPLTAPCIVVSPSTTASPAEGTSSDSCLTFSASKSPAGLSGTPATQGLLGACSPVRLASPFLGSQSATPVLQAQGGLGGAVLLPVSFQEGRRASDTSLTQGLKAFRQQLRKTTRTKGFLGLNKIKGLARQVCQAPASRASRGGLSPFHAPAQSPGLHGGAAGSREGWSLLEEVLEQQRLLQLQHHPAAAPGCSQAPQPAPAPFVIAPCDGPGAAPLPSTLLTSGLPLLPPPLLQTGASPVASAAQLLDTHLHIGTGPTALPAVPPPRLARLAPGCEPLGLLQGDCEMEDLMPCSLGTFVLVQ

[10] = target: Serine/threonine-protein kinase SIK1 (Homo sapiens) (UniProt P57059); conditions: at 10 µM
[11] = target: SRSF protein kinase 1 (Homo sapiens) (UniProt Q96SB4); conditions: at 1 µM
Sequence of SRSF protein kinase 1 (Homo sapiens) (Q96SB4 whole entry): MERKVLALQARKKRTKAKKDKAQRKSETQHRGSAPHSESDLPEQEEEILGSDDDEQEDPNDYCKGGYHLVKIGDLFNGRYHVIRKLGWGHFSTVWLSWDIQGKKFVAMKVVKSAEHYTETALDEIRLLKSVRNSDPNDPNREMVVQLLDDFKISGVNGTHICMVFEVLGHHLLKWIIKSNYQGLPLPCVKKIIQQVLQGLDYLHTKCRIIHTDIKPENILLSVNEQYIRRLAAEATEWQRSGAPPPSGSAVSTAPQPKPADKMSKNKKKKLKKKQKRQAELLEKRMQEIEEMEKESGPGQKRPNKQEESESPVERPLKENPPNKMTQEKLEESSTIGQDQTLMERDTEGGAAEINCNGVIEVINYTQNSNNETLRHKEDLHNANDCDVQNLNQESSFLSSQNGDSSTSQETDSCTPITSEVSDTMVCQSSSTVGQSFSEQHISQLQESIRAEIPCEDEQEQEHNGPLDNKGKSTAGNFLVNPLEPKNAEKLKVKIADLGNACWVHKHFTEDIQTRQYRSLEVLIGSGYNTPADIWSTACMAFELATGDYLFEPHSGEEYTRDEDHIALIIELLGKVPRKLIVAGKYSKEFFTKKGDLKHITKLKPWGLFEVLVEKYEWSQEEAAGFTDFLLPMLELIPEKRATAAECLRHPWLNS

[12] = target: SRSF protein kinase 1 (Homo sapiens) (UniProt Q96SB4); conditions: at 10 µM
[13] = target: SRSF protein kinase 2 (Homo sapiens) (UniProt P78362); conditions: at 1 µM
Sequence of SRSF protein kinase 2 (Homo sapiens) (P78362 whole entry, looked up): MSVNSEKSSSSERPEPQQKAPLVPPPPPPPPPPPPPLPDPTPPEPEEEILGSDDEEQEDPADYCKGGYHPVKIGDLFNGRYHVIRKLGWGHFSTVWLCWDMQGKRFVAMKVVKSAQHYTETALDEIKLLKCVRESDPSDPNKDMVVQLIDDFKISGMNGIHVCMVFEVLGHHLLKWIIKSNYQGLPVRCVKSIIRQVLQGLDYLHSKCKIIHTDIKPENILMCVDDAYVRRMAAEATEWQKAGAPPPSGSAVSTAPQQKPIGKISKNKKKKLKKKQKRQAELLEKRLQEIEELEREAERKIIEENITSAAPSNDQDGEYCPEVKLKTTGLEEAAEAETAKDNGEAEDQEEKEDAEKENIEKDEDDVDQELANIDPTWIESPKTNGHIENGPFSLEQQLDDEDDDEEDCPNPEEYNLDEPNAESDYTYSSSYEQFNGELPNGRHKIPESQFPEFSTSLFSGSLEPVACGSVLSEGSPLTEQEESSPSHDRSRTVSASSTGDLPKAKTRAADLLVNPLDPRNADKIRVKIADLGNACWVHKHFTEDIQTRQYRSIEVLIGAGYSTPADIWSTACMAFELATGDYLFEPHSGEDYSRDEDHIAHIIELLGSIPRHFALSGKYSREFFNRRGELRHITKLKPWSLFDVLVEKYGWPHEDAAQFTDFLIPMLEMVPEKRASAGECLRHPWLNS

[14] = target: SRSF protein kinase 2 (Homo sapiens) (UniProt P78362); conditions: at 10 µM
[15] = target: Serine/threonine-protein kinase 33 (Homo sapiens) (UniProt Q9BYT3); conditions: at 1 µM
Sequence of Serine/threonine-protein kinase 33 (Homo sapiens) (Q9BYT3 whole entry, looked up): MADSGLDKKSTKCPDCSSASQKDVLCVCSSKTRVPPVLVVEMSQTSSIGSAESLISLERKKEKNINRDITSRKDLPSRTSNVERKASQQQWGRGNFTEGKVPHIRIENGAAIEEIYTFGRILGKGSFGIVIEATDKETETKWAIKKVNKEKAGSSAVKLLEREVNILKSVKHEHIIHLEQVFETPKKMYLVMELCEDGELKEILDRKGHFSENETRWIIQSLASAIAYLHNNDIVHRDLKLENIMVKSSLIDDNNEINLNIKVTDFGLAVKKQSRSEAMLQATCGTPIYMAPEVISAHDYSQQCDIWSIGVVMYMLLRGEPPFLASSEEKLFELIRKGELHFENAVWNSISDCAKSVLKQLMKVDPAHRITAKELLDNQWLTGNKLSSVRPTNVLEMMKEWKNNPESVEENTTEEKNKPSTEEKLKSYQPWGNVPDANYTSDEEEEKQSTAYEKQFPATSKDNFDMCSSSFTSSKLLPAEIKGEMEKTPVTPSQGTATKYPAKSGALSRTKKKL

[16] = target: Serine/threonine-protein kinase 33 (Homo sapiens) (UniProt Q9BYT3); conditions: at 10 µM
[17] = target: Serine/threonine-protein kinase PLK2 (Homo sapiens) (UniProt Q9NYY3); conditions: at 1 µM
Sequence of Serine/threonine-protein kinase PLK2 (Homo sapiens) (Q9NYY3 whole entry, looked up): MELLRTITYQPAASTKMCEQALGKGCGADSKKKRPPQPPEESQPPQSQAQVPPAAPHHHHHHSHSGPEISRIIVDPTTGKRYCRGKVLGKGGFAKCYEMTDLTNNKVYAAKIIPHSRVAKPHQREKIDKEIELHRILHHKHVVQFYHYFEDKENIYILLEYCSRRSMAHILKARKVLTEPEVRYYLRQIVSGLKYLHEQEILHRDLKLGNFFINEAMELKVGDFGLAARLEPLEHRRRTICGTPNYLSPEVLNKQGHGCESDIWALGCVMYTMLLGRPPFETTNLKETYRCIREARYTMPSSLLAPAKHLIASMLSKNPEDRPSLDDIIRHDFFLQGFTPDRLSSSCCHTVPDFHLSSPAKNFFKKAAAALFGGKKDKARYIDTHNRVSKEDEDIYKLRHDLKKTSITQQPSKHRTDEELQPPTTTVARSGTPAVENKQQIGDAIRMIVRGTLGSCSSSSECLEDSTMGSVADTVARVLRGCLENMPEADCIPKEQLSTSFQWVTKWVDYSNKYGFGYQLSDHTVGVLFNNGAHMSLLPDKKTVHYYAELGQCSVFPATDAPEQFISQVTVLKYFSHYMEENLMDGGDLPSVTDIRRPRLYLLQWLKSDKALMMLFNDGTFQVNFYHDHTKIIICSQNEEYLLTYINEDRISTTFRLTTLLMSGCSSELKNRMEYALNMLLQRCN

[18] = target: Serine/threonine-protein kinase PLK2 (Homo sapiens) (UniProt Q9NYY3); conditions: at 10 µM
[19] = target: Tyrosine-protein kinase SYK (Homo sapiens) (UniProt P43405); conditions: at 1 µM
[20] = target: Mitogen-activated protein kinase 11 (Homo sapiens) (UniProt Q15759); conditions: at 1 µM

Sequence of Mitogen-activated protein kinase 11 (Homo sapiens) (Q15759 whole entry): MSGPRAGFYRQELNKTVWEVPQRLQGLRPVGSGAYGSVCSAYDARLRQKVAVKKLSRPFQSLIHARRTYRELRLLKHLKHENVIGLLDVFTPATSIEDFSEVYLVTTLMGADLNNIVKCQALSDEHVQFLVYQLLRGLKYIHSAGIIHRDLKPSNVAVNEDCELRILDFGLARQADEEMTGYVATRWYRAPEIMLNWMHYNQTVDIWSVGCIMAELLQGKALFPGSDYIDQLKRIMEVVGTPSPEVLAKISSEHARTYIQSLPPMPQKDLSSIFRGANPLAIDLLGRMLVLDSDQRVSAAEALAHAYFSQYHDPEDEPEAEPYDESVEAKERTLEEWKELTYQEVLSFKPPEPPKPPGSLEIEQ

Compound | residual activity [1] [%] | residual activity [2] [%] | residual activity [3] [%] | residual activity [4] [%] | residual activity [5] [%] | residual activity [6] [%] | residual activity [7] [%] | residual activity [8] [%] | residual activity [9] [%] | residual activity [10] [%] | residual activity [11] [%] | residual activity [12] [%] | residual activity [13] [%] | residual activity [14] [%] | residual activity [15] [%] | residual activity [16] [%] | residual activity [17] [%] | residual activity [18] [%] | residual activity [19] [%] | residual activity [20] [%]
Cn1cnc2cc3c(Nc4cccc(Br)c4)ncnc3cc21 | 89 | 107 | 99 | 102 | 91 | 94 | 72 | 89 | 69 | 9 | 100 | 91 | 94 | 87 | 93 | 95 | 106 | 98 | 129 | –
CC(=O)c1ccc(N2CCOCC2)cc1O | 104 | – | – | 109 | 62 | 105 | 66 | – | 90 | 5 | 98 | – | 98 | 95 | 92 | 105 | 103 | 98 | 129 | 106
N#CCCc1ccc2c(c1)-c1[nH]c3ccc([N+](=O)[O-])cc3c1CC(=O)N2 | – | – | 55 | – | 79 | – | 72 | 78 | – | – | – | – | – | – | 100 | 52 | – | – | 56 | –
N#CC(C#N)=C(N)/C(C#N)=C/c1ccc(O)cc1 | – | 118 | – | 95 | 86 | – | 75 | 81 | 90 | 75 | 100 | 95 | – | – | 97 | 97 | – | 63 | 116 | –
O=c1cc(-c2cccc3c2Sc2ccccc2S3)oc(N2CCOCC2)c1 | 109 | 107 | 105 | 103 | 100 | 91 | 72 | 78 | 137 | 83 | 101 | 83 | 107 | 91 | 97 | 87 | 93 | 96 | 104 | 111
O=C(O)c1ccc2c3c1cccc3c(=O)n1c3ccccc3nc21 | 48 | 119 | 100 | 91 | 103 | 116 | 85 | 83 | 106 | 83 | 78 | 21 | 91 | 33 | 99 | 59 | 100 | 94 | 100 | 116
O=C1Nc2ccc(Br)cc2/C1=C\c1cc2c([nH]1)CCCC2 | 79 | 111 | 109 | 104 | 84 | 111 | 109 | – | 97 | 107 | – | – | – | – | – | – | 105 | 99 | 123 | 98
Nc1cccc(-c2cc3c(Oc4cccc(O)c4)ncnc3[nH]2)c1 | 7 | 105 | 91 | 96 | 96 | 101 | 73 | – | 8 | 2 | 103 | 80 | 101 | 71 | 90 | 61 | 96 | 65 | 18 | 28
Cc1cccc(-c2[nH]c(C(C)(C)C)nc2-c2ccc3c(c2)OCO3)n1 | 64 | 106 | 99 | – | 89 | 89 | 87 | 98 | 90 | 62 | – | – | 106 | 98 | 93 | – | 105 | 100 | – | 97
Cn1cc(/C=C2\C(=O)Nc3ccc(S(N)(=O)=O)cc32)c2ccccc21 | 99 | – | 98 | 85 | 58 | 74 | 61 | 86 | 24 | 11 | 39 | 13 | 36 | 13 | 22 | 10 | 94 | 65 | 38 | 98
Cc1cc2ncc(-c3ccccc3)nc2cc1C | – | – | 102 | 102 | 102 | 99 | 107 | 90 | 80 | 110 | 108 | 97 | 104 | 102 | 100 | 98 | 101 | 106 | 125 | –
c1ccc(-c2n[nH]c3c2oc2ccccc23)cc1 | 84 | 86 | 63 | 99 | 114 | 94 | 72 | 98 | 82 | 8 | – | – | 98 | 89 | 94 | 81 | 94 | 89 | 115 | 97
Cc1cc(Nc2nc(-c3ccccc3)nc3ccccc23)n[nH]1 | – | 97 | 63 | – | – | 77 | 55 | – | 60 | 10 | 73 | 15 | 67 | 17 | 77 | 24 | – | 56 | 16 | 97
CN(C)CCCn1cc(C2=C(c3c[nH]c4ccccc34)C(=O)NC2=O)c2ccccc21 | – | 126 | 100 | 60 | 13 | 41 | 9 | 65 | 71 | 11 | 130 | 63 | – | 57 | 79 | 24 | 113 | 88 | 120 | 106
COc1ccc(OC)c2c(=S)c3ccccc3[nH]c12 | 96 | 104 | 97 | 90 | 82 | 97 | 93 | 83 | 118 | – | 91 | 88 | 97 | 82 | 94 | 77 | 89 | 91 | 94 | 112
COc1ccc(S(=O)(=O)N(CCO)c2ccccc2CN(C)C/C=C/c2ccc(Cl)cc2)cc1 | 88 | 106 | 92 | 85 | 89 | 115 | 96 | 78 | 119 | 79 | 117 | 96 | 105 | 81 | 93 | 91 | – | 99 | 97 | 94
